# Measured values reported in PubChem BioAssay AID1159580 (chemical genetic matrix, 2015).
# In all, about 5,500 compounds went through this assay and about 2,000 (36%) were called active. Roughly 18% stayed inconclusive and do not appear here. This is one part of the list. Values without a mark were called inactive. Cut-off read from the data, not from the text of the source: active = normalized growth mostly below about 0.91 (no sharp cut-off); inconclusive = no clear call, values can overlap the other calls; inactive = mostly above about 0.92.
# Experiment: chemical genetic growth profiling, strain panel (AID 1159580);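 note: tested at 20 µM; growth read once vehicle control cultures reached saturation at 30 °C; 1 = growth at the plate median or of vehicle wells; lower values mean less growth of the strain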
# Conditions: growth OD
compound,measurement,setting,value
CC[C@@]1(O)C[C@H](O[C@H]2C[C@H](N(C)C)[C@H](O)[C@H](C)O2)c2c(cc3c(c2O)C(=O)c2c(O)ccc(O)c2C3=O)[C@H]1C(=O)OC,normalized growth,"S. cerevisiae deletion strains, locus YJR066W, strain TOR1, active compounds read low",0.957
same,normalized growth,"S. cerevisiae deletion strains, locus YJR075W, strain HOC1, active compounds read low",0.0948 (active)
same,normalized growth,"S. cerevisiae deletion strains, locus YKL009W, strain mrt4, active compounds read low",0.961
same,normalized growth,"S. cerevisiae deletion strains, locus YKL068W, active compounds read low",0.982
same,normalized growth,"S. cerevisiae deletion strains, locus YKL085W, strain MDH1 (second series), active compounds read low",1
same,normalized growth,"S. cerevisiae deletion strains, locus YKL085W, strain MDH1, active compounds read low",1
same,normalized growth,"S. cerevisiae deletion strains, locus YKL160W, strain elf1, active compounds read low",0.924
same,normalized growth,"S. cerevisiae deletion strains, locus YKR001C, strain vps1, active compounds read low",0.0857 (active)
same,normalized growth,"S. cerevisiae deletion strains, locus YKR026C, strain gcn3, active compounds read low",0.994
same,normalized growth,"S. cerevisiae deletion strains, locus YKR091W, strain srl3, active compounds read low",0.958
same,normalized growth,"S. cerevisiae deletion strains, locus YLL001W, strain dnm1, active compounds read low",0.884 (active)
same,normalized growth,"S. cerevisiae deletion strains, locus YLL026W, active compounds read low",0.975
same,normalized growth,"S. cerevisiae deletion strains, locus YLL041C, strain sdh2, active compounds read low",0.935
same,normalized growth,"S. cerevisiae deletion strains, locus YLR027C, strain aat2, active compounds read low",0.975
same,normalized growth,"S. cerevisiae deletion strains, locus YLR039C, strain RIC1, active compounds read low",0.113 (active)
same,normalized growth,"S. cerevisiae deletion strains, locus YLR058C, strain SHM2, active compounds read low",0.0794 (active)
same,normalized growth,"S. cerevisiae deletion strains, locus YLR102C, strain apc9, active compounds read low",0.467 (active)
same,normalized growth,"S. cerevisiae deletion strains, locus YLR113W, strain HOG1, active compounds read low",0.95
same,normalized growth,"S. cerevisiae deletion strains, locus YLR221C, strain rsa3, active compounds read low",0.877 (active)
same,normalized growth,"S. cerevisiae deletion strains, locus YLR258W, strain gsy2, active compounds read low",0.905 (active)
same,normalized growth,"S. cerevisiae deletion strains, locus YLR262C, strain YPT6 (second series), active compounds read low",0.701 (active)
same,normalized growth,"S. cerevisiae deletion strains, locus YLR262C, strain YPT6, active compounds read low",0.13 (active)
same,normalized growth,"S. cerevisiae deletion strains, locus YLR268W, strain sec22, active compounds read low",0.112 (active)
same,normalized growth,"S. cerevisiae deletion strains, locus YLR320W, strain mms22, active compounds read low",0.844 (active)
same,normalized growth,"S. cerevisiae deletion strains, locus YLR330W, strain CHS5, active compounds read low",0.0655 (active)
same,normalized growth,"S. cerevisiae deletion strains, locus YLR342W, strain FKS1 (second series), active compounds read low",0.0959 (active)
same,normalized growth,"S. cerevisiae deletion strains, locus YLR342W, strain FKS1, active compounds read low",0.865 (active)
same,normalized growth,"S. cerevisiae deletion strains, locus YLR357W, strain rsc2, active compounds read low",0.907
same,normalized growth,"S. cerevisiae deletion strains, locus YLR370C, strain arc18, active compounds read low",0.88 (active)
same,normalized growth,"S. cerevisiae deletion strains, locus YLR371W, strain rom2, active compounds read low",0.15 (active)
same,normalized growth,"S. cerevisiae deletion strains, locus YLR384C, strain iki3, active compounds read low",0.957
same,normalized growth,"S. cerevisiae deletion strains, locus YLR418C, strain cdc73, active compounds read low",0.138 (active)
same,normalized growth,"S. cerevisiae deletion strains, locus YML016C, strain PPZ1, active compounds read low",0.0829 (active)
same,normalized growth,"S. cerevisiae deletion strains, locus YML032C, strain rad52, active compounds read low",0.121 (active)
same,normalized growth,"S. cerevisiae deletion strains, locus YML120C, strain ndi1, active compounds read low",1.02
same,normalized growth,"S. cerevisiae deletion strains, locus YML124C, strain tub3, active compounds read low",0.195 (active)
same,normalized growth,"S. cerevisiae deletion strains, locus YMR058W, strain fet3, active compounds read low",0.416 (active)
same,normalized growth,"S. cerevisiae deletion strains, locus YMR078C, strain ctf18, active compounds read low",0.147 (active)
same,normalized growth,"S. cerevisiae deletion strains, locus YMR125W, strain sto1, active compounds read low",1.02
same,normalized growth,"S. cerevisiae deletion strains, locus YMR129W, active compounds read low",0.997
same,normalized growth,"S. cerevisiae deletion strains, locus YMR205C, strain PFK2, active compounds read low",0.871 (active)
same,normalized growth,"S. cerevisiae deletion strains, locus YMR223W, strain ubp8, active compounds read low",0.157 (active)
same,normalized growth,"S. cerevisiae deletion strains, locus YMR231W, strain pep5, active compounds read low",1
same,normalized growth,"S. cerevisiae deletion strains, locus YMR263W, strain SAP30, active compounds read low",0.377 (active)
same,normalized growth,"S. cerevisiae deletion strains, locus YMR307W, strain GAS1, active compounds read low",0.149 (active)
same,normalized growth,"S. cerevisiae deletion strains, locus YNL067W, strain RPL9B, active compounds read low",0.0765 (active)
same,normalized growth,"S. cerevisiae deletion strains, locus YNL071W, strain lat1, active compounds read low",0.951
same,normalized growth,"S. cerevisiae deletion strains, locus YNL153C, strain GIM3, active compounds read low",0.0856 (active)
same,normalized growth,"S. cerevisiae deletion strains, locus YNL183C, strain NPR1, active compounds read low",0.941
same,normalized growth,"S. cerevisiae deletion strains, locus YNL209W, strain ssb2, active compounds read low",0.82 (active)
same,normalized growth,"S. cerevisiae deletion strains, locus YNL233W, strain BNI4, active compounds read low",0.0884 (active)
same,normalized growth,"S. cerevisiae deletion strains, locus YNL248C, strain rpa49, active compounds read low",0.974
same,normalized growth,"S. cerevisiae deletion strains, locus YNL250W, strain rad50, active compounds read low",0.738 (active)
same,normalized growth,"S. cerevisiae deletion strains, locus YNL271C, strain bni1, active compounds read low",0.96
same,normalized growth,"S. cerevisiae deletion strains, locus YNL298W, strain CLA4, active compounds read low",0.98
same,normalized growth,"S. cerevisiae deletion strains, locus YNL307C, strain MCK1, active compounds read low",0.0826 (active)
same,normalized growth,"S. cerevisiae deletion strains, locus YNL322C, strain KRE1 (second series), active compounds read low",0.972
same,normalized growth,"S. cerevisiae deletion strains, locus YNR049C, strain mso1, active compounds read low",0.926
same,normalized growth,"S. cerevisiae deletion strains, locus YNR052C, strain pop2, active compounds read low",0.0986 (active)
same,normalized growth,"S. cerevisiae deletion strains, locus YOL012C, strain htz1",0.253
same,normalized growth,"S. cerevisiae deletion strains, locus YOL147C, strain pex11, active compounds read low",0.13 (active)
same,normalized growth,"S. cerevisiae deletion strains, locus YOR001W, strain rrp6, active compounds read low",1.01
same,normalized growth,"S. cerevisiae deletion strains, locus YOR061W, strain CKA2, active compounds read low",0.0764 (active)
same,normalized growth,"S. cerevisiae deletion strains, locus YOR069W, strain VPS5, active compounds read low",0.0745 (active)
same,normalized growth,"S. cerevisiae deletion strains, locus YOR070C, strain gyp1, active compounds read low",0.989
same,normalized growth,"S. cerevisiae deletion strains, locus YOR080W, strain dia2, active compounds read low",0.916
same,normalized growth,"S. cerevisiae deletion strains, locus YOR083W, strain WHI5, active compounds read low",0.918
same,normalized growth,"S. cerevisiae deletion strains, locus YOR106W, strain vam3, active compounds read low",0.703 (active)
same,normalized growth,"S. cerevisiae deletion strains, locus YOR136W, strain idh2, active compounds read low",0.203 (active)
same,normalized growth,"S. cerevisiae deletion strains, locus YOR144C, strain elg1, active compounds read low",0.298 (active)
same,normalized growth,"S. cerevisiae deletion strains, locus YOR184W, strain ser1, active compounds read low",0.0852 (active)
same,normalized growth,"S. cerevisiae deletion strains, locus YOR231W, strain MKK1, active compounds read low",0.975
same,normalized growth,"S. cerevisiae deletion strains, locus YOR265W, strain rbl2, active compounds read low",0.899 (active)
same,normalized growth,"S. cerevisiae deletion strains, locus YOR270C, strain vph1, active compounds read low",0.656 (active)
same,normalized growth,"S. cerevisiae deletion strains, locus YOR290C, strain snf2, active compounds read low",0.711 (active)
same,normalized growth,"S. cerevisiae deletion strains, locus YOR316C, strain cot1, active compounds read low",0.21 (active)
same,normalized growth,"S. cerevisiae deletion strains, locus YPL051W, strain arl3, active compounds read low",0.756 (active)
same,normalized growth,"S. cerevisiae deletion strains, locus YPL078C, strain atp4, active compounds read low",0.867 (active)
same,normalized growth,"S. cerevisiae deletion strains, locus YPL106C, strain sse1, active compounds read low",0.909
same,normalized growth,"S. cerevisiae deletion strains, locus YPL240C, strain hsp82, active compounds read low",0.933
same,normalized growth,"S. cerevisiae deletion strains, locus YPL241C, strain CIN2, active compounds read low",0.0834 (active)
same,normalized growth,"S. cerevisiae deletion strains, locus YPL256C, strain CLN2, active compounds read low",0.983
same,normalized growth,"S. cerevisiae deletion strains, locus YPR119W, strain clb2, active compounds read low",0.2 (active)
same,normalized growth,"S. cerevisiae deletion strains, locus YPR141C, strain kar3, active compounds read low",0.967
same,normalized growth,"S. cerevisiae deletion strains, locus YPR163C, strain tif3, active compounds read low",0.115 (active)
same,normalized growth,"S. cerevisiae deletion strains, locus YPR167C, strain met16, active compounds read low",0.125 (active)
same,normalized growth,"S. cerevisiae deletion strains, strain wtn01, active compounds read low",0.0957 (active)
same,normalized growth,"S. cerevisiae strains, strain wild type, active compounds read low",0.0706 (active)
